The panel holds about 83,000 compounds, 20% with a hit somewhere; the sample as a whole holds those more often.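 Each cell line was grown in a 96-well plate and treated with one concentration of compound for 48 hours. Values below 10 were considered active.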 Values without a mark were called inactive. Calls of active or inactive are those of the source.

Holding throughout (experiment): NCI-60 one-dose screen, 48 h (100 = growth as untreated, 0 = no growth, -100 = all killed)
The test system of one test is EKVX NSCLC. The conditions noted are these: 10 µM unless noted.
The next test has as its system SN12C renal. The conditions noted are these: 10 µM unless noted.
The test system of a further test is UO-31 renal. The conditions noted are these: 10 µM unless noted.
The next test relates to TK-10 renal. The conditions noted are these: 10 µM unless noted.
A further test relates to ACHN renal. The conditions noted are these: 10 µM unless noted.
For a further test, the system named is CAKI-1 renal. The conditions noted are these: 10 µM.
The subject of a further test is A498 renal. The conditions noted are these: 10 µM unless noted.
In the next test the test system is CCRF-CEM leukemia. The conditions noted are these: 10 µM unless noted.
Another test has as its system RPMI-8226 leukemia. The conditions noted are these: 10 µM unless noted.
Another test has as its system OVCAR-8 ovarian. The conditions noted are these: 10 µM unless noted.
For another test, the system named is OVCAR-5 ovarian. The conditions noted are these: 10 µM unless noted.
For a further test, the system named is OVCAR-4 ovarian. The conditions noted are these: 10 µM unless noted.
The subject of another test is SK-OV-3 ovarian. The conditions noted are these: 10 µM unless noted.
The next test deals with IGROV1 ovarian. The conditions noted are these: 10 µM unless noted.
For a further test, the system named is HS 578T breast. The conditions noted are these: 10 µM unless noted.
In a further test the test system is NCI/ADR-RES ovarian. The conditions noted are these: 10 µM unless noted.
The subject of another test is MOLT-4 leukemia. The conditions noted are these: 10 µM unless noted.
For a further test, the system named is SR leukemia. The conditions noted are these: 10 µM unless noted.

For the compound `COc1ccc(-c2no[n+]([O-])c2Nc2ccccc2Br)cc1`, the growth in the test with EKVX NSCLC is 96.1%; with SN12C renal, 90.4%; with UO-31 renal, 69.6%; in the test with TK-10 renal it was 145%; with ACHN renal it was 89.2%; in the test with CAKI-1 renal it was 86%. Moreover, the growth with A498 renal was 113%; in the test with CCRF-CEM leukemia it was 109%; with RPMI-8226 leukemia, 93.7%; in the test on OVCAR-8 ovarian, 90.3%; in the test with OVCAR-5 ovarian it was 108%; with OVCAR-4 ovarian, 101%. For the same compound, the growth with SK-OV-3 ovarian is 94.3%; in the test on IGROV1 ovarian it was 85.4%; with HS 578T breast, 88.9%; in the test on NCI/ADR-RES ovarian, 94.9%.

Regarding `C/C(=C(/c1ccc(O)cc1)c1ccc(OCCN(C)C)cc1)c1ccc(Cl)cc1`, the growth in the test with EKVX NSCLC is 61.4%; with SN12C renal, 59.1%; in the test on UO-31 renal, 50.6%; in the test on TK-10 renal, 85%; in the test on ACHN renal, 32.8%; in the test on CAKI-1 renal, 36.2%. For the same compound, the growth was 70.2% in the test with A498 renal; 53% in the test with CCRF-CEM leukemia; 11.9% in the test on MOLT-4 leukemia; -3.2% (active) in the test with SR leukemia; -8.72% (active) in the test on RPMI-8226 leukemia; 62.1% with OVCAR-8 ovarian. For the same compound, the growth was 66.6% with OVCAR-5 ovarian; 66.9% with OVCAR-4 ovarian; 83% with SK-OV-3 ovarian; 46.8% in the test on HS 578T breast; 61.8% in the test on NCI/ADR-RES ovarian.

In the case of `COc1ccc2c(C3=C(c4c[nH]c5ccccc45)C(=O)N(O)C3=O)coc2c1`, the growth in the test on EKVX NSCLC was 77%; with SN12C renal, 101%; in the test with UO-31 renal it was 58.2%; in the test on TK-10 renal it was 144%; in the test with ACHN renal, 94.2%; in the test on CAKI-1 renal, 90.2%. For the same compound, the growth in the test on A498 renal was 85%; in the test with CCRF-CEM leukemia, 26.9%; with RPMI-8226 leukemia, 72.1%; in the test with OVCAR-8 ovarian, 77.5%; with OVCAR-5 ovarian it was 105%; in the test on OVCAR-4 ovarian, 114%. In addition, the growth in the test on SK-OV-3 ovarian was 86.5%; with IGROV1 ovarian it was 77.1%; in the test on HS 578T breast, 96.4%; with NCI/ADR-RES ovarian it was 99.5%.

`CS(=O)c1nccc(-c2c(-c3ccc(F)c(OCCc4ccccc4)c3)nc3sccn23)n1` (stereo unspecified): the growth is 99.9% in the test on EKVX NSCLC; 93.7% with SN12C renal; 52.7% in the test with UO-31 renal; 105% in the test on TK-10 renal; 72.8% in the test on ACHN renal; 84.8% with CAKI-1 renal. Moreover, the growth in the test on A498 renal was 92.6%; in the test with CCRF-CEM leukemia, 49.8%; in the test with OVCAR-8 ovarian it was 93%; in the test on OVCAR-5 ovarian, 111%; with OVCAR-4 ovarian it was 102%; with SK-OV-3 ovarian, 102%. Further, the values for the growth in the test on IGROV1 ovarian, with HS 578T breast and in the test on NCI/ADR-RES ovarian were 17.7%, 99.8% and 108%, respectively.

`CCNCCCn1c2c(c3cc(OC)c(OC)cc3c1=O)C(=O)c1cc(OC)cnc1-2`: the growth with EKVX NSCLC is 43.3%; in the test on SN12C renal it was 20.8%; with UO-31 renal, 18%; in the test with TK-10 renal, 64.4%; with ACHN renal, 6.11% (active); in the test on CAKI-1 renal, 18.3%. The growth with A498 renal was 15.8%; in the test with CCRF-CEM leukemia, 8.89% (active); in the test on OVCAR-8 ovarian, 14.1%; in the test on OVCAR-5 ovarian, 46.2%; with OVCAR-4 ovarian it was 6.87% (active); in the test with SK-OV-3 ovarian, -32.1% (active). The growth with IGROV1 ovarian is 32.3%; in the test on NCI/ADR-RES ovarian, 26.9%.

Take `COc1cc(-c2nc(SCc3ccc(C)cc3)[nH]c(=O)c2C#N)ccc1OCc1ccccc1`: the growth with EKVX NSCLC is 107%; in the test on SN12C renal it was 116%; with UO-31 renal, 91.8%; in the test on TK-10 renal, 101%; in the test with ACHN renal it was 105%; with CAKI-1 renal it was 95.2%. For the same compound, the growth with CCRF-CEM leukemia was 116%; with MOLT-4 leukemia, 129%; with SR leukemia, 125%; in the test with RPMI-8226 leukemia, 105%; in the test with OVCAR-8 ovarian it was 101%; with OVCAR-5 ovarian, 105%. For the same compound, the growth in the test on OVCAR-4 ovarian was 98.1%; in the test on SK-OV-3 ovarian, 108%; in the test on IGROV1 ovarian, 116%; in the test with HS 578T breast, 107%; in the test with NCI/ADR-RES ovarian it was 103%.

For `COc1ccc(CCN2C(=O)CSC2=S)cc1OC`, the growth in the test with EKVX NSCLC was 103%; with SN12C renal it was 93%; in the test on UO-31 renal, 83%; in the test with TK-10 renal, 55.6%; in the test on ACHN renal it was 100%; in the test on CAKI-1 renal it was 84.6%. Moreover, the growth was 63% with CCRF-CEM leukemia; 88.7% with MOLT-4 leukemia; 64.6% with SR leukemia; 32.8% with RPMI-8226 leukemia; 98.6% in the test with OVCAR-8 ovarian; 104% in the test on OVCAR-5 ovarian. The growth with OVCAR-4 ovarian is 100%; in the test with SK-OV-3 ovarian it was 99.1%; in the test with IGROV1 ovarian, 102%; in the test on HS 578T breast, 104%; in the test on NCI/ADR-RES ovarian, 101%.

As to `Cc1nc(-c2cc3ccccc3c(N3CCN(C)CC3)n2)cs1`, the growth with EKVX NSCLC was 96.3%; in the test with SN12C renal it was 90%; with UO-31 renal, 67%; with TK-10 renal, 98.2%; in the test on ACHN renal, 94%; in the test on CAKI-1 renal, 72.1%. The growth with CCRF-CEM leukemia was 103%; in the test with MOLT-4 leukemia, 98%; with SR leukemia, 102%; with RPMI-8226 leukemia, 99.2%; in the test with OVCAR-8 ovarian it was 98.8%; in the test on OVCAR-5 ovarian, 104%. For the same compound, the growth was 102% in the test with OVCAR-4 ovarian; 97.1% with SK-OV-3 ovarian; 97.3% in the test on IGROV1 ovarian; 85.5% with HS 578T breast; 94.3% in the test with NCI/ADR-RES ovarian.

With `O=C1Nc2cc(OC(F)(F)F)ccc2Oc2ccc(-c3ccnc(N4CC[C@H](O)C4)c3)cc21`, the growth in the test on EKVX NSCLC is 45.9%; with SN12C renal, 7.37% (active); with UO-31 renal, 24%; in the test with TK-10 renal it was 75.6%; in the test with ACHN renal, 25.1%; in the test with CAKI-1 renal it was 23.9%. Also, the growth with CCRF-CEM leukemia is 12.6%; in the test with MOLT-4 leukemia, 11.3%; in the test on SR leukemia, -6.83% (active); in the test with RPMI-8226 leukemia, 17%; in the test with OVCAR-8 ovarian it was -14.4% (active); in the test with OVCAR-5 ovarian it was 25.5%. In addition, the growth with OVCAR-4 ovarian is 48.5%; with SK-OV-3 ovarian it was 27.1%; in the test on IGROV1 ovarian it was 16.8%; in the test with HS 578T breast it was 24.5%; with NCI/ADR-RES ovarian, 9.76% (active).
